The supplement of paper PMC10849652
Of roughly 7,900 targets only a part is listed; those with a hit were picked by preference. About 0.6% of all pairs of compound and target were hits. A number with no mark means an inactive call.

Key:
Assay in all cases: log2 fold change, soluble protein after heating vs DMSO (PISA); higher = thermal stabilisation; K562 cells, 10 uM, 30 min; active = over 0.2 and 3.5 SD of the protein, either way, in both replicates (recomputed)
duvelisib = compound: C[C@H](Nc1ncnc2nc[nH]c12)c1cc2cccc(Cl)c2c(=O)n1-c1ccccc1 [duvelisib]
In short: (§1)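 Quantification of soluble protein used TMTpro 16plex LC-MS/MS, with channel sums equalised. Samples were the supernatant after 21,000xg for 90 min of pooled aliquots from K562 cells (2×10^6 cells/mL) treated with 10 μM compound for 30 min, heated for 3 min over 48°C-58°C, and extracted in PBS with 0.5% NP-40 at 4°C. Values, from duplicates, describe thermal stability against control samples on a log2 fold-change scale.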

gandotinib = compound: Cc1cc(Nc2cc(CN3CCOCC3)c3nc(C)c(Cc4ccc(Cl)cc4F)n3n2)n[nH]1 [gandotinib]
In short: as §1

tozasertib = compound: Cc1cc(Nc2cc(N3CCN(C)CC3)nc(Sc3ccc(NC(=O)C4CC4)cc3)n2)n[nH]1 [tozasertib]
In short: as §1

[1] = compound: Cc1cc(SCc2sc(-c3ccc(C(F)(F)F)cc3)nc2C)ccc1OCC(=O)O
In short: as §1

bafetinib = compound: Cc1ccc(NC(=O)c2ccc(CN3CC[C@H](N(C)C)C3)c(C(F)(F)F)c2)cc1Nc1nccc(-c2cncnc2)n1 [bafetinib]
In short: as §1

[2] = compound: Cc1cccc(CC(=O)N2CCc3c2ccc(-c2cn(C)c4ncnc(N)c24)c3F)n1
In short: as §1

nilotinib = compound: Cc1cn(-c2cc(NC(=O)c3ccc(C)c(Nc4nccc(-c5cccnc5)n4)c3)cc(C(F)(F)F)c2)cn1 [nilotinib]
In short: as §1

[3] = compound: Cc1nc(Nc2n[nH]c3c2CN(C(=O)N[C@H](CN(C)C)c2ccccc2)C3(C)C)c2sccc2n1
In short: as §1

dasatinib = compound: Cc1nc(Nc2ncc(C(=O)Nc3c(C)cccc3Cl)s2)cc(N2CCN(CCO)CC2)n1 [dasatinib]
In short: as §1

[4] = compound: Cc1ncc(-c2ccnc(Nc3ccc(S(C)(=O)=O)cc3)n2)n1C(C)C
In short: as §1

tipifarnib = compound: Cn1cncc1[C@@](N)(c1ccc(Cl)cc1)c1ccc2c(c1)c(-c1cccc(Cl)c1)cc(=O)n2C [tipifarnib]
In short: as §1

mubritinib = compound: FC(F)(F)c1ccc(/C=C/c2nc(COc3ccc(CCCCn4ccnn4)cc3)co2)cc1 [mubritinib]
In short: as §1

crizotinib = compound: C[C@@H](Oc1cc(-c2cnn(C3CCNCC3)c2)cnc1N)c1c(Cl)ccc(F)c1Cl [crizotinib]
In short: as §1

[5] = compound: C[C@@H]1COCCN1C2=NC(=NC(=C2)C3(CC3)S(=O)(=O)C)C4=C5C=CNC5=CC=C4
In short: as §1

[6] = compound: C[C@H](C1=CC=C(C=C1)C(=O)NC2=C3C=CNC3=NC=C2)N
In short: as §1

doramapimod = compound: Cc1ccc(-n2nc(C(C)(C)C)cc2NC(=O)Nc2ccc(OCCN3CCOCC3)c3ccccc23)cc1 [doramapimod]
In short: as §1

ispinesib = compound: Cc1ccc(C(=O)N(CCCN)[C@@H](c2nc3cc(Cl)ccc3c(=O)n2Cc2ccccc2)C(C)C)cc1 [ispinesib]
In short: as §1

[7] = compound: Cn1cc(-c2ccc3c(c2)CCN3C(=O)Cc2cccc(C(F)(F)F)c2)c2c(N)ncnc21
In short: as §1

[8] = compound: Cn1cc(-c2ccc3nnc(C(F)(F)c4ccc5ncccc5c4)n3n2)cn1
In short: as §1

[9] = compound: CS(=O)(=O)c1ccc(-c2cnc(N)c(C(=O)Nc3ccccc3)n2)cc1
In short: as §1

Chain of UniProt Q14194 (Q14194 whole entry, looked up): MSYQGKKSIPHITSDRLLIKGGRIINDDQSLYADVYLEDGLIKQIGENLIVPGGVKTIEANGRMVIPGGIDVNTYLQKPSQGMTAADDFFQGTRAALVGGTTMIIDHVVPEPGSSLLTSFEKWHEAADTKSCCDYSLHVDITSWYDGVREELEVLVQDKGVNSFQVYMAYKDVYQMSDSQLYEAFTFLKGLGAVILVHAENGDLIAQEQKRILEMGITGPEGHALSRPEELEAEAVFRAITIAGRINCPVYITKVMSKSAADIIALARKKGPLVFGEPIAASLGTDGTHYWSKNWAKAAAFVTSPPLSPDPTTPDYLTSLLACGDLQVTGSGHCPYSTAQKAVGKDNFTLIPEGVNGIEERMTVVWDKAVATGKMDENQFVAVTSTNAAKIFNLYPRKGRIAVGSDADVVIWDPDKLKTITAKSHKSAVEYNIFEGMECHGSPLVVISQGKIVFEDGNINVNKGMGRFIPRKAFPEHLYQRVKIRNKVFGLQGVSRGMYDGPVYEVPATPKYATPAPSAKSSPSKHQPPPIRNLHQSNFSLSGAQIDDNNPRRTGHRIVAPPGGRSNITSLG
Chain of UniProt O75122 (O75122 whole entry, looked up): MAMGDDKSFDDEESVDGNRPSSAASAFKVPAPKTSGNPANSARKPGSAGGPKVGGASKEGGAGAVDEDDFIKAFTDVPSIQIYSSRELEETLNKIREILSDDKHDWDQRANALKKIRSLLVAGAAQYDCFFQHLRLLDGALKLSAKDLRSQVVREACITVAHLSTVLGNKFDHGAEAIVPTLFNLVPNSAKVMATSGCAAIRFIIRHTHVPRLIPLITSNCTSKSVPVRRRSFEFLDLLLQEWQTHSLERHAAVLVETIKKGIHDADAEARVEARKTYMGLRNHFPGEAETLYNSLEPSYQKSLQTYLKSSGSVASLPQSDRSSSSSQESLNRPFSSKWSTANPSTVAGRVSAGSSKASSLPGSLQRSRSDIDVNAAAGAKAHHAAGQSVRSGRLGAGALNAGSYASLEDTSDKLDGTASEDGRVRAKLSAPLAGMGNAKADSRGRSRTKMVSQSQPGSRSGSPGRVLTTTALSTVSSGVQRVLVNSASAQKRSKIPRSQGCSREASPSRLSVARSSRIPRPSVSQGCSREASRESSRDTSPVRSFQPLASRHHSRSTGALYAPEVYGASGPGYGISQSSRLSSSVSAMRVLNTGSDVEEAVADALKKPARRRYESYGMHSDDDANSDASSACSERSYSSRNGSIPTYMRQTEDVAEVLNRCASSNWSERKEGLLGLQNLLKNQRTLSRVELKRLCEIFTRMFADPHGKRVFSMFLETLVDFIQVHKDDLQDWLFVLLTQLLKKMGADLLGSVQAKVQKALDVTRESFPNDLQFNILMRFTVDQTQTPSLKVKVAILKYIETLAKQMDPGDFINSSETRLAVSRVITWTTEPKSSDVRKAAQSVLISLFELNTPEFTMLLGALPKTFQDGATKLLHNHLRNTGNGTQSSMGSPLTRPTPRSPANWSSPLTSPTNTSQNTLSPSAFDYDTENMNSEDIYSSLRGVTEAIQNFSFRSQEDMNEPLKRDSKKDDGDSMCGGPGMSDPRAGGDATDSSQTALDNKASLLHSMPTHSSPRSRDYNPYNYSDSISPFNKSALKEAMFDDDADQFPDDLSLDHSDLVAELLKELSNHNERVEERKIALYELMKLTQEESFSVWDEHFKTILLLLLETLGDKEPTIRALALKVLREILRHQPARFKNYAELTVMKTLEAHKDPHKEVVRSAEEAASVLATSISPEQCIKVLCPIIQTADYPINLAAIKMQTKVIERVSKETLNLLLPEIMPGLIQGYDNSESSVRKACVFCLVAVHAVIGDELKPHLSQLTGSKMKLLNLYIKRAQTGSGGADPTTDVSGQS
Chain of UniProt Q70SY1 (Q70SY1 whole entry, looked up): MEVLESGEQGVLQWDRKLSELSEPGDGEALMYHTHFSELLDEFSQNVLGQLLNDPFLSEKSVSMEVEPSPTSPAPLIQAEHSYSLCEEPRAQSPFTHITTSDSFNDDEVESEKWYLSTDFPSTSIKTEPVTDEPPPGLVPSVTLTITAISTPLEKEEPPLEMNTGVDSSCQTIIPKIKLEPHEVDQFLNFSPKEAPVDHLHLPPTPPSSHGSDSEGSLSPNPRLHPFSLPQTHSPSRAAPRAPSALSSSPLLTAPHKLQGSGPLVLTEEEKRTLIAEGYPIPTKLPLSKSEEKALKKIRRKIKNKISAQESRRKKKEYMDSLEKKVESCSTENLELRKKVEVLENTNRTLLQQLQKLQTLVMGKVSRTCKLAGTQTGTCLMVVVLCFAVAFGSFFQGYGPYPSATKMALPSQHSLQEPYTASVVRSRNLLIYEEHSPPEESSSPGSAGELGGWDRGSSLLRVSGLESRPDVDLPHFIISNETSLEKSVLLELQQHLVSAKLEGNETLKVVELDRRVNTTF
Chain of UniProt P33552 (P33552 whole entry, looked up): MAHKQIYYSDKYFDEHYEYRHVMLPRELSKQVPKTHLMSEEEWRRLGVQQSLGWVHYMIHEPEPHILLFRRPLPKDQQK
Chain of UniProt O95273 (O95273 whole entry, looked up): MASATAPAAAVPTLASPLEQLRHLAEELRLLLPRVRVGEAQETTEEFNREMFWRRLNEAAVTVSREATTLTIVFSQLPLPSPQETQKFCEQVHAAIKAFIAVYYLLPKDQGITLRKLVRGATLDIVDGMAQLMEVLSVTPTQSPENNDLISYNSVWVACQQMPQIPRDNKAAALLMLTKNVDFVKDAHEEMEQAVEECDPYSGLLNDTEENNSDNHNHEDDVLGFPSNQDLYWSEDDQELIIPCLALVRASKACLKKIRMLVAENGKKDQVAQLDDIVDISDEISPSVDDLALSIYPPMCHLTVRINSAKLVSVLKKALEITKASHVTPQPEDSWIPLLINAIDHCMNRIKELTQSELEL
Chain of UniProt P51795 (P51795 whole entry, looked up): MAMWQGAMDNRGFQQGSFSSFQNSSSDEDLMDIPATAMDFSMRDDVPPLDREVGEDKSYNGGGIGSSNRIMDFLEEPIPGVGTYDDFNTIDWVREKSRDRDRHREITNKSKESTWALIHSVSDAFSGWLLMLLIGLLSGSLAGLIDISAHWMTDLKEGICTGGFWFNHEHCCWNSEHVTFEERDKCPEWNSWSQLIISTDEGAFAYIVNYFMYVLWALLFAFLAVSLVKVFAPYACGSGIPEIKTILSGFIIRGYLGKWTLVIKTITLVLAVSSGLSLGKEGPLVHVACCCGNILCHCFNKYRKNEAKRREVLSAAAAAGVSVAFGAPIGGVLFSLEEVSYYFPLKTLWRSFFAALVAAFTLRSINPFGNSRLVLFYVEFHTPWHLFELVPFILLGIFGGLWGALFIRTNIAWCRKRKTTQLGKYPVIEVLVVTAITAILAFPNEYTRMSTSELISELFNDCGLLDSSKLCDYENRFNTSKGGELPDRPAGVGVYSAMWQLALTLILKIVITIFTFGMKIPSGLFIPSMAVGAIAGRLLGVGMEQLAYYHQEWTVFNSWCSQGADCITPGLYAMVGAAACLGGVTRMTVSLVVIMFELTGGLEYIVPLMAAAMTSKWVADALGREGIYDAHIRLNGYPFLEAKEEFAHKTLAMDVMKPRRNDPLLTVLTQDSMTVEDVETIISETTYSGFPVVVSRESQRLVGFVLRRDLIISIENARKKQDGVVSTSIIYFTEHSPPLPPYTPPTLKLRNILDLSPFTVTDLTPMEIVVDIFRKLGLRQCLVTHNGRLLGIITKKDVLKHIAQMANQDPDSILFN
Chain of UniProt Q9H257 (Q9H257 whole entry, looked up): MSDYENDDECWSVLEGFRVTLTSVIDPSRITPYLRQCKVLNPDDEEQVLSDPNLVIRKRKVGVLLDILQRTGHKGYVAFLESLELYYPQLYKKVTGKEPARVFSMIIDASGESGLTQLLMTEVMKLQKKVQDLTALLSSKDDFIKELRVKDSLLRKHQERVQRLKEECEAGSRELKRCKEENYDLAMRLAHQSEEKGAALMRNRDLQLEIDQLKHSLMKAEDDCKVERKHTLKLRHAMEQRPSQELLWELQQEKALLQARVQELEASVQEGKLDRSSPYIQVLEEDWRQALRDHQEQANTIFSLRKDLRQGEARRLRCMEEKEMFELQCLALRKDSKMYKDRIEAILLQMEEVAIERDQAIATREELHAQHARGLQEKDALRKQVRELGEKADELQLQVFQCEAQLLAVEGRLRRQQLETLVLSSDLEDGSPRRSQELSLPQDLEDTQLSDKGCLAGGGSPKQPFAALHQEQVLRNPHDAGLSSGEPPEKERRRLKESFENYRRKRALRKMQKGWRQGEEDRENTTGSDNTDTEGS
Chain of UniProt Q5T655 (Q5T655 whole entry, looked up): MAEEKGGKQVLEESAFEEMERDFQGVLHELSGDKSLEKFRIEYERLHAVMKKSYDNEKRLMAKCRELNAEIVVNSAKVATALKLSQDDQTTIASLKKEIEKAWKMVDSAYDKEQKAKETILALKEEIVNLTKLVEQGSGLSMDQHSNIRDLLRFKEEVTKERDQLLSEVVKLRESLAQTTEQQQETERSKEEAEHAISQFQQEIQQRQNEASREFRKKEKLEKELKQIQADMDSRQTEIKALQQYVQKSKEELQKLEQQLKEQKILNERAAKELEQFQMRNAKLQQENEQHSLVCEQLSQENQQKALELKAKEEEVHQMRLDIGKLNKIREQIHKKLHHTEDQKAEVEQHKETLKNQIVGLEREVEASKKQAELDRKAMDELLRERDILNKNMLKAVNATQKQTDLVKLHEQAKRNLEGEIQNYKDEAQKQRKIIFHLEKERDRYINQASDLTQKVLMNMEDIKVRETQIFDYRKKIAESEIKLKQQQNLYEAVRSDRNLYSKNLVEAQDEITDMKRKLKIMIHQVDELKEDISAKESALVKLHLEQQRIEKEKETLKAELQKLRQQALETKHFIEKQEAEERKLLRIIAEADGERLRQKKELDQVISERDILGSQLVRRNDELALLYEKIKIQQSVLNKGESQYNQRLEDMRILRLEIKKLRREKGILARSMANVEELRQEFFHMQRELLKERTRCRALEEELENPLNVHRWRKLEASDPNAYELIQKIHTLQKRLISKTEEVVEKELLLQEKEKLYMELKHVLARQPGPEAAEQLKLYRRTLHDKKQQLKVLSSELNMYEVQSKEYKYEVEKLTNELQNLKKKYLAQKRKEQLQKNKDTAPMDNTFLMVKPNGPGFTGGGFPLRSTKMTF

Target	log2 fold change (duvelisib)	log2 fold change (gandotinib)	log2 fold change (tozasertib)	log2 fold change [1]	log2 fold change (bafetinib)	log2 fold change [2]	log2 fold change (nilotinib)	log2 fold change [3]	log2 fold change (dasatinib)	log2 fold change [4]	log2 fold change (tipifarnib)	log2 fold change (mubritinib)	log2 fold change (crizotinib)	log2 fold change [5]	log2 fold change [6]	log2 fold change (doramapimod)	log2 fold change (ispinesib)	log2 fold change [7]	log2 fold change [8]	log2 fold change [9]
CKS2 (UniProt P33552)	0.01	-0.272	-0.094	-0.038	-0.021	0.048	-0.008	-0.188	0.096	-0.222	-0.047	0.325	–	–	–	–	–	–	–	–
CLN3 (UniProt Q13286)	0.096	–	-0.006	-0.085	-0.099	–	-0.016	0.002	0.064	-0.02	0.1	0.09	-0.327	0.066	0.071	-0.047	-0.307	-0.049	0.028	–
CLASP2 (UniProt O75122)	–	–	–	–	-0.098	–	0.014	-0.278	–	-0.231	0.045	0.027	-0.21	–	0.155	0.132	-0.007	-0.155	-0.344	–
CARD9 (UniProt Q9H257)	–	–	–	–	–	–	–	–	–	–	–	–	-0.023	–	–	0.135	-0.398	–	0.085	–
CREB3L2 (UniProt Q70SY1)	–	–	-0.132	–	0.01	–	0.091	-0.009	–	-0.119	–	0.13	0.098	-0.076	-0.26	0.128	-0.342	0.039	-0.024	–
CEMIP2 (UniProt Q9UHN6)	0.037	-0.129	0	-0.136	-0.018	0.002	0.069	0.083	-0.044	0.031	0.033	-0.024	0.075	0.023	0.03	-0.144	-0.148	0.03	0.179	–
CLCN5 isoform 2 (UniProt P51795)	0.188	-0.083	0.122	-0.049	–	0.048	-0.176	0.014	-0.177	-0.063	–	–	-0.321	–	-0.123	-0.03	-0.419 (active)	0.041	-0.061	–
CCNDBP1 (UniProt O95273)	0.016	-0.066	0.1	0.043	0.059	-0.017	-0.19	0.028	0.023	0.21	–	-0.045	–	–	0.06	–	-0.029	-0.055	-0.197	0.016
CNRIP1 (UniProt Q96F85)	–	–	–	–	–	–	-0.066	-0.071	–	0.056	-0.075	-0.148	–	0.209	–	–	-0.147	–	0.038	–
COMMD3-BMI1 (UniProt R4GMX3)	–	-0.011	-0.048	–	–	-0.032	-0.109	-0.02	–	0.046	0.435	–	–	-0.031	0.019	–	–	0.141	–	0.074
CA1 (UniProt E5RIF9)	0.055	–	-0.153	-0.613	-0.042	–	–	–	-0.098	–	–	–	–	-0.134	–	–	–	–	–	–
CPNE5 (UniProt Q9HCH3)	–	–	0.374	–	–	–	–	–	–	–	–	–	–	–	0.148	–	–	-0.077	–	–
CFAP47 (UniProt Q6ZTR5)	-0.027	–	–	-0.302	0.034	–	–	–	-0.117	–	0.047	–	–	0.099	–	–	–	–	–	–
CCNL1 (UniProt Q9UK58)	–	–	–	–	–	–	–	–	–	–	–	0.122	–	–	–	–	–	–	–	–
CFAP58 (UniProt Q5T655)	–	-0.011	–	–	–	0.009	–	–	–	–	-0.108	0.127	–	–	–	–	-0.165	–	-0.046	–
CRMP1 isoform 2 (UniProt Q14194)	0.208	-0.132	-0.602	-0.003	-0.024	-0.035	-0.012	0.221	-0.074	-0.138	–	–	–	–	0.08	–	–	0.182	–	0.024
